{
  "source": "the supplement of paper PMC9262897",
  "about": "“Low-cost anti-mycobacterial drug discovery using engineered E. coli” (Nature Communications, 2022)",
  "note": "Counter-ions that a name gives are not always drawn. ± gives the standard deviation of the averaged measurements.",
  "data": [
    {"test_system": "E. coli TESEC Alr+ wild-type control", "assay": "growth (OD600 after 10 h); higher = more growth (less inhibition)", "conditions": "compound 0.1 mM; raw OD600 reference: median of DMSO wells 0.241, cell-free background 0.041", "method": "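TESEC Mtb Alr E. coli, or the Alr+ wild-type control, in 384-well plates with Prestwick library compounds at 0.1 mM and 1% DMSO, across arabinose induction levels of 1E3 to 1E7 nM. Growth is read as OD600 after 10 h at 37 °C in triplicate biological replicates.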", "values": [
      {"smiles": "CN(C)CCCOc1nn(Cc2ccccc2)c2ccccc12", "note": "[Benzydamine hydrochloride]", "growth": "0.183 ± 0.0043"},
      {"smiles": "CC1CS(=O)(=O)CCN1/N=C/c1ccc([N+](=O)[O-])o1", "note": "(stereo unspecified) [Nifurtimox]", "growth": "0.04547 ± 0.00025"},
      {"smiles": "NCC[C@H](O)C(=O)N[C@@H]1C[C@H](N)[C@@H](O[C@H]2O[C@H](CN)[C@@H](O)[C@H](O)[C@H]2O)[C@H](O)[C@H]1O[C@H]1O[C@H](CO)[C@@H](O)[C@H](N)[C@H]1O", "note": "[Amikacin hydrate]", "growth": "0.04273 ± 0.00012"},
      {"smiles": "Cc1cn([C@H]2C[C@H](N=[N+]=[N-])[C@@H](CO)O2)c(=O)[nH]c1=O", "note": "[Zidovudine, AZT]", "growth": "0.0935 ± 0.0041"},
      {"smiles": "NC1CCN(c2nc3c(cc2F)c(=O)c(C(=O)O)cn3-c2ccc(F)cc2F)C1", "note": "(stereo unspecified) [Tosufloxacin hydrochloride]", "growth": "0.0572 ± 0.0069"},
      {"smiles": "CC[C@H](C)C(=O)O[C@H]1C[C@H](O)C=C2C=C[C@H](C)[C@H](CC[C@@H](O)C[C@@H](O)CC(=O)O)[C@H]21", "note": "[Pravastatin]", "growth": "0.229 ± 0.013"},
      {"smiles": "CC(NCCC(c1ccccc1)c1ccccc1)c1ccccc1", "note": "(stereo unspecified) [Fendiline hydrochloride]", "growth": "0.03973 ± 0.00035"},
      {"smiles": "CCN1CCCC(OC(=O)C(c2ccccc2)c2ccccc2)C1", "note": "(stereo unspecified) [Piperidolate hydrochloride]", "growth": "0.18 ± 0.0021"},
      {"smiles": "COc1ccc(C(=O)NCc2ccc(OCCN(C)C)cc2)cc1OC", "note": "[Itopride]", "growth": "0.241 ± 0.0038"},
      {"smiles": "CCCCOc1ccc(C(=O)CCN2CCCCC2)cc1", "note": "[Dyclonine hydrochloride]", "growth": "0.208 ± 0.004"},
      {"smiles": "CC(C)C(=O)c1c(C(C)C)nn2ccccc12", "note": "[Ibudilast]", "growth": "0.163 ± 0.0085"},
      {"smiles": "CC(O)(P(=O)(O)O)P(=O)(O)O", "note": "[Etidronic acid, disodium salt]", "growth": "0.261 ± 0.021"},
      {"smiles": "Nc1ccc(O)c(C(=O)O)c1", "note": "[Mesalamine]", "growth": "0.2446 ± 0.0018"},
      {"smiles": "CC=CC1=C(C(=O)O)N2C(=O)[C@@H](NC(=O)[C@H](N)c3ccc(O)cc3)[C@H]2SC1", "note": "[Cefprozil]", "growth": "0.223 ± 0.0095"},
      {"smiles": "O=C(OCC(O)CO)c1ccccc1Nc1ccnc2cc(Cl)ccc12", "note": "(stereo unspecified) [Glafenine hydrochloride]", "growth": "0.116 ± 0.0048"},
      {"smiles": "CC1Cc2ccccc2N1NC(=O)c1ccc(Cl)c(S(N)(=O)=O)c1", "note": "(stereo unspecified) [Indapamide]", "growth": "0.225 ± 0.0038"},
      {"smiles": "CN(C)CCN1C(=O)c2ccccc2N(C)c2ccccc21", "note": "[Dibenzepine hydrochloride]", "growth": "0.234 ± 0.0039"},
      {"smiles": "CO[C@@]1(NC(=O)Cc2cccs2)C(=O)N2C(C(=O)O)=C(COC(N)=O)CS[C@@H]21", "note": "[Cefoxitin sodium salt]", "growth": "0.0397 ± 0.00092"},
      {"smiles": "CCC1(c2ccccc2)NC(=O)N(C)C1=O", "note": "(stereo unspecified) [Mephenytoin]", "growth": "0.249 ± 0.0037"},
      {"smiles": "CCN(CC)CC#CCOC(=O)C(O)(c1ccccc1)C1CCCCC1", "note": "(stereo unspecified) [Oxybutynin chloride]", "growth": "0.148 ± 0.0035"},
      {"smiles": "COC(=O)[C@H](c1ccccc1Cl)N1CCc2sccc2C1", "note": "[Clopidogrel]", "growth": "0.0938 ± 0.0032"},
      {"smiles": "CN(C)CCOc1ccc(/C(=C(/CCCl)c2ccccc2)c2ccccc2)cc1", "note": "[Toremifene]", "growth": "0.0414 ± 0.0014"},
      {"smiles": "O=C1c2ccccc2S(=O)(=O)N1CCCCN1CCN(c2ncccn2)CC1", "note": "[Ipsapirone]", "growth": "0.206 ± 0.0034"},
      {"smiles": "COc1ccc(-c2cc(=S)ss2)cc1", "note": "[Anethole-trithione]", "growth": "0.182 ± 0.013"},
      {"smiles": "CCCc1nc2c(C)cc(-c3nc4ccccc4n3C)cc2n1Cc1ccc(-c2ccccc2C(=O)O)cc1", "note": "[Telmisartan]", "growth": "0.208 ± 0.0078"},
      {"smiles": "CSc1ccc2c(c1)N(CCC1CCCCN1C)c1ccccc1S2", "note": "(stereo unspecified) [Thioridazine hydrochloride]", "growth": "0.04013 ± 0.00015"},
      {"smiles": "CCOC(=O)c1ccc(N)cc1", "note": "[Benzocaine]", "growth": "0.249 ± 0.0072"},
      {"smiles": "Cc1cc2c(cc1S(N)(=O)=O)S(=O)(=O)CCC2", "note": "[Meticrane]", "growth": "0.252 ± 0.0068"},
      {"smiles": "CC(C)COCC(CN(Cc1ccccc1)c1ccccc1)N1CCCC1", "note": "(stereo unspecified) [Bepridil hydrochloride]", "growth": "0.03963 ± 0.00021"},
      {"smiles": "NC[C@H]1O[C@H](O[C@H]2[C@H](O[C@@H]3O[C@H](CO)[C@@H](O)[C@H]3O)[C@@H](O)[C@H](N)C[C@@H]2N)[C@H](N)[C@@H](O)[C@@H]1O", "note": "[Ribostamycin sulfate salt]", "growth": "0.238 ± 0.011"},
      {"smiles": "N=C(N)NS(=O)(=O)c1ccc(N)cc1", "note": "[Sulfaguanidine]", "growth": "0.249 ± 0.013"}
    ]}
  ]
}
